Measurements from PubChem BioAssay (Tox21).
“And” between values parts separate entries of the source, which are not always exact repeats. Identical values can stand only once. Results filed as inconclusive are left out. Entries that show only a call come without a potency. Some structures have more than one record in an assay (separate samples or runs), and their calls can disagree. The source made the active and inactive calls. Unless noted, calls come from the whole dose curve; as a rule, active = well fitted curve in the direction sought with a large enough effect in the repeat runs; inconclusive = weak or mixed curves; inactive = no such curve, though single readings can be large; an effect the other way counts as inactive or inconclusive.

Columns and labels:
[1] = qHTS assay to identify small molecule antagonists of the sonic hedgehog signaling (Shh) pathway (AID 1259369; calls by dose curve; note: nearly all actives have a fitted effect of over 45% in size; note: potency is the fitted concentration of half-maximal effect)
Procedure, shortened: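 Stable Gli1-Luc reporter NIH/3T3 clone; quantitative HTS in stimulated mode with conditioned medium. Luminescence measured after 24hr compound treatment at 37 C.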

[2] = qHTS assay to identify small molecule agonists of the estrogen receptor beta (ER-beta) signaling pathway - cell viability counter screen (AID 1259380); note: nearly all actives have a fitted effect of over 30% in size; note: potency is the fitted concentration of half-maximal effect
Procedure, shortened: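 Steps: plate ER-beta-UAS-bla HEK293T cells, rest 6 hr; add compounds in DMSO; incubate 16 hr at 37C, 5% CO2; add FRET substrate 2 hr; add CellTiter-Glo, wait 30 min at room temperature; read luminescence.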

[3] = qHTS assay to identify small molecule antagonists of the estrogen receptor beta (ER-beta) signaling pathway - cell viability counter screen (AID 1259382);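 note: HEK293T cells carrying ER-beta-UAS-bla reporter stimulated with estradiol; series mostly up to about 92 µM; nearly all actives have a fitted effect of over 55% in size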
Procedure, shortened: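 Viability is scored by CellTiter-Glo luminescence (30 min, room temperature) in ER-beta-UAS-bla HEK293T wells already read for reporter fluorescence. Compound exposure lasts 16 hr at 37C alongside 1nM 17-beta-estradiol in charcoal-stripped serum medium.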

[4] = qHTS assay to identify small molecule agonists or antagonists of the thyroid stimulating hormone receptor (TSHR) signaling pathway - wild type cell line counter screen (AID 1259384; calls by dose curve)
Procedure, shortened: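 Wild-type HEK293 cells were plated 18 h at 37 C/5% CO2, pin-dosed with compound plus Ro20-1724 medium, held 30 min at room temperature, then given cAMP-d2 and anti-cAMP-cryptate; fluorescence was read after 1 h. Fifteen concentrations, triplicate.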

[5] = biological target: Thyrotropin receptor (Homo sapiens) (UniProt P16473); assay: qHTS assay to identify small molecule antagonists of the thyroid stimulating hormone receptor (TSHR) signaling pathway (AID 1259385; calls by dose curve; note: nearly all actives have a fitted effect of over 20% in size)
Thyrotropin receptor (Homo sapiens), sequence (P16473 whole entry, looked up): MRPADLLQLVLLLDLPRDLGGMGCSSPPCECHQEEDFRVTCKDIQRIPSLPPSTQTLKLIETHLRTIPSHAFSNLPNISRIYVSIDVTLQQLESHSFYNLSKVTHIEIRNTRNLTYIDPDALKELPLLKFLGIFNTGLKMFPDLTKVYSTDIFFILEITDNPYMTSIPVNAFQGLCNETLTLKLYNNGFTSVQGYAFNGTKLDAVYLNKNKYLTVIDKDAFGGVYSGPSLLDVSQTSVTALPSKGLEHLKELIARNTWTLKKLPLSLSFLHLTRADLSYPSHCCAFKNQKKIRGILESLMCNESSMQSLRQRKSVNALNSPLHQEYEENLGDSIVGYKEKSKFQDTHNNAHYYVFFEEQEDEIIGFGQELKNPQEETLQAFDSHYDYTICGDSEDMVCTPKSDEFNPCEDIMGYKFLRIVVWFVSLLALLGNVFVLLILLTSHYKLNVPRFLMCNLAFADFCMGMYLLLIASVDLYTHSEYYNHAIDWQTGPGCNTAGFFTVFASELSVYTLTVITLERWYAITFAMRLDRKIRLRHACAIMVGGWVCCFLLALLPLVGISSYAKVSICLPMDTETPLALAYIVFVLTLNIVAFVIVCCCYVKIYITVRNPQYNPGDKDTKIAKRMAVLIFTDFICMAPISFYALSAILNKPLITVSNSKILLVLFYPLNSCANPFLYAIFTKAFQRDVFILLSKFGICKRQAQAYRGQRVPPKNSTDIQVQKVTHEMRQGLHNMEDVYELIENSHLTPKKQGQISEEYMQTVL
Procedure, shortened: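 TSHR-HEK293 cells were plated and held 18 h at 37C/5% CO2, then given compound plus Ro20-1724 and stimulated with TSH at 1.5 ng/mL final. After 30 min at room temperature, cAMP was detected with cAMP-d2/anti-cAMP-cryptate (1 h) by fluorescence.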

[6] = qHTS assay to identify small molecule agonists of the estrogen receptor alpha (ER-alpha) signaling pathway in the presence of an antagonist - cell viability counter screen (AID 1259386);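 note: cells exposed to compounds for 22 h at 37 °C before the viability read; nearly all actives have a fitted effect of over 30% in size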; note: potency is the fitted concentration of half-maximal effect; for activity change, negative = cytotoxicity: series mostly up to about 92 µM
Procedure, shortened: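 In this counter screen, compound effects on VM7Luc4E2 viability were tested in the presence of the antagonist ICI-182,780 at 10.0nM final. Compounds were dosed at 15 concentrations, exposure lasted 22hr, and the CellTiter-Fluor signal was read.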

[7] = biological target: Progesterone receptor (Homo sapiens) (UniProt P06401); assay: qHTS assay to identify small molecule agonists of the progesterone receptor (PR) signaling pathway (AID 1346784; calls by dose curve; note: nearly all actives have a fitted effect of over 30% in size; note: potency is the fitted concentration of half-maximal effect)
Progesterone receptor (Homo sapiens), sequence (P06401 whole entry, looked up): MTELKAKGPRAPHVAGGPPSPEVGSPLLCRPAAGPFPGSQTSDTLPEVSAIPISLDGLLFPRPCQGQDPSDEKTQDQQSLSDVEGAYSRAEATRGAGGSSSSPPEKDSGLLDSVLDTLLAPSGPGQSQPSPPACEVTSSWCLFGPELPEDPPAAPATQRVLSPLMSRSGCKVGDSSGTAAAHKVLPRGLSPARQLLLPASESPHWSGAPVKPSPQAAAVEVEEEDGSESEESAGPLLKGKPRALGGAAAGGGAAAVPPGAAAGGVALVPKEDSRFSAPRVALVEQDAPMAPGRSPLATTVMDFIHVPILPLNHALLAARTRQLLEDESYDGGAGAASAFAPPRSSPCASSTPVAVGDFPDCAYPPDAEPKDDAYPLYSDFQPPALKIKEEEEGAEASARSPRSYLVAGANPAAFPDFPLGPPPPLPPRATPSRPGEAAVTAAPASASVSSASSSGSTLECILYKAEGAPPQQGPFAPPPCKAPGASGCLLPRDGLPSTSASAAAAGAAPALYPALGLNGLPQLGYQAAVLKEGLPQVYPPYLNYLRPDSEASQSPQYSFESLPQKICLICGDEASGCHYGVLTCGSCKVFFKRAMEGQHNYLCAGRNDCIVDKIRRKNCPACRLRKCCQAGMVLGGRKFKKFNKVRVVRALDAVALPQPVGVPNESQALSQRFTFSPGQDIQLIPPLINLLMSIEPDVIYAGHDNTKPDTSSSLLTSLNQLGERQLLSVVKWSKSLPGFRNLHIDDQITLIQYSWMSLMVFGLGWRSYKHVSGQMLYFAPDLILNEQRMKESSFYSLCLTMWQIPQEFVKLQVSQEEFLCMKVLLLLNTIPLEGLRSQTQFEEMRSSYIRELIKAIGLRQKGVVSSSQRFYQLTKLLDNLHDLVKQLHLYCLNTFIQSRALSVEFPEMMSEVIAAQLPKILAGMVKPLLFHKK
Procedure, shortened: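 PR-UAS-bla HEK 293T cells (beta-lactamase reporter under UAS) in 2% charcoal-stripped FBS, dosed with 23 nL compound after 6 hr, incubated 16hr at 37C. LiveBLAzer B/G FRET substrate added, fluorescence read after 2 hours.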

[8] = biological target: Progesterone receptor (Homo sapiens) (UniProt P06401); assay: qHTS assay to identify small molecule antagonists of the progesterone receptor (PR) signaling pathway (AID 1346795; active = well fitted inhibition curve with a large enough effect in the signal ratio in the repeat runs, not every such curve was filed as active; the % refers to the signal ratio; note: potency is the fitted concentration of half-maximal effect)
Procedure, shortened: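 PR-UAS-bla HEK293T cells with beta-lactamase reporter under UAS control, in 2% charcoal-stripped FBS, treated with compounds plus 1 nM promegestone (R5020, final) for 16 hr at 37C. Read-out: FRET beta-lactamase substrate fluorescence after 2 hr at room temperature.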

[9] = qHTS assay to identify small molecule antagonists of the progesterone receptor (PR) signaling pathway - cell viability counter screen (AID 1346798); note: series mostly up to about 92 µM; nearly all actives have a fitted effect of over 50% in size
Procedure, shortened: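 PR-UAS-bla HEK293T cells, 3,000/well in 2% charcoal-stripped FBS medium, dosed with compounds plus R5020 agonist and incubated 16 h at 37C. Viability then measured in the same wells by CellTiter-Glo luminescence after 30 min at RT.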

[10] = qHTS assay to identify small molecule agonists of the progesterone receptor (PR) signaling pathway - cell viability counter screen (AID 1346799; calls by dose curve; note: nearly all actives have a fitted effect of over 45% in size)
Procedure, shortened: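 Counter screen in the PR-UAS-bla HEK293T wells (2% charcoal-stripped FBS, 16 h compound exposure at 37 C) after the bla read. CellTiter-Glo added, 30 min at room temperature, luminescence read as cell viability.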

[11] = qHTS assay to identify small molecule antagonists of the TGF-beta/Smad signaling pathway - cell viability counter screen (AID 1346824); note: nearly all actives have a fitted effect of over 50% in size
Procedure, shortened: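 SBE-bla HEK 293T cells were plated overnight at 37 C, then given compounds in DMSO plus TGF-beta1 (added as 0.25 ng/mL solution) for 5 hr. After the bla read, CellTiter-Glo was added to the same wells and luminescence read after 30 min at room temperature.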

[12] = qHTS assay to identify small molecule agonists of the TGF-beta/Smad signaling pathway - cell viability counter screen (AID 1346829); note: top concentration of the series differs between compounds; nearly all actives have a fitted effect of over 45% in size
Procedure, shortened: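 Here the cytotoxicity of library compounds is measured in SBE-bla HEK 293T cells treated for 5 hr, using CellTiter-Glo added to wells already read for the beta-lactamase reporter.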

[13] = qHTS assay to identify small molecule agonists of the TGF-beta/Smad signaling pathway (AID 1346859; active = well fitted activation curve with a large enough effect in the signal ratio in the repeat runs, not every such curve was filed as active; the % refers to the signal ratio; note: series mostly up to about 77 µM)
Procedure, shortened: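 SBE-bla HEK293T cells plated overnight, then compound exposure for 5 h at 37 C. Beta-lactamase reporter read with LiveBLAzer B/G FRET substrate after 2 h at room temperature, fluorescence at 405 nm excitation, 460/530 nm emission.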

[14] = biological target: Thyrotropin-releasing hormone receptor (Homo sapiens) (UniProt P34981); assay: qHTS assay to identify small molecule antagonists of the thyrotropin-releasing hormone receptor (TRHR) signaling pathway (AID 1346877; active = well fitted inhibition curve with a large enough effect in the repeat runs, not every such curve was filed as active; note: series mostly up to about 51 µM)
Thyrotropin-releasing hormone receptor (Homo sapiens), sequence (P34981 whole entry, looked up): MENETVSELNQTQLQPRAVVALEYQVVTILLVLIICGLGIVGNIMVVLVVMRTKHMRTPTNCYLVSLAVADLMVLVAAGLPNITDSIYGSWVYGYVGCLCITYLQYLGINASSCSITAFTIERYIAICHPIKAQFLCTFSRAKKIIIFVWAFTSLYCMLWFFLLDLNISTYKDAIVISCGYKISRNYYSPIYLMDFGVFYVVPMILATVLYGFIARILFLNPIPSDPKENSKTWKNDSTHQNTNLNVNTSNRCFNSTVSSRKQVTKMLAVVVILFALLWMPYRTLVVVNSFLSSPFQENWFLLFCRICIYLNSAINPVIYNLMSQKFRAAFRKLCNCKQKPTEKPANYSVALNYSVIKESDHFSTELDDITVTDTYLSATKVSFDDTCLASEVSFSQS
Procedure, shortened: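 Kinetic fluorescence (3 min, 1 s resolution) following stimulation with TRH at 1 nM final; HEK293 cells bearing human TRHR; 5 min compound preincubation at RT; concentration-response over 15 points, triplicates.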

[15] = biological target: Thyrotropin-releasing hormone receptor (Homo sapiens) (UniProt P34981); assay: qHTS assay to identify small molecule agonists of the thyrotropin-releasing hormone receptor (TRHR) signaling pathway (AID 1346891; calls by dose curve; note: series mostly up to about 58 µM)
Procedure, shortened: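 HEK293 cells expressing TRHR plated 18 h at 37 C/5% CO2, calcium dye-loaded 2 h at 37 C, then compound added (agonist mode); kinetic calcium fluorescence read 3 min at 1 s intervals; 15 concentrations in triplicate.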

[16] = biological target: Estrogen receptor (Homo sapiens) (UniProt P03372); assay: qHTS assay to identify small molecule agonists of the estrogen receptor alpha (ER-alpha) signaling pathway in the presence of an antagonist (AID 1259383; calls by dose curve; note: top concentration of the series differs between compounds; nearly all actives have a fitted effect of over 15% in size)
Estrogen receptor (Homo sapiens), sequence (P03372 whole entry, looked up): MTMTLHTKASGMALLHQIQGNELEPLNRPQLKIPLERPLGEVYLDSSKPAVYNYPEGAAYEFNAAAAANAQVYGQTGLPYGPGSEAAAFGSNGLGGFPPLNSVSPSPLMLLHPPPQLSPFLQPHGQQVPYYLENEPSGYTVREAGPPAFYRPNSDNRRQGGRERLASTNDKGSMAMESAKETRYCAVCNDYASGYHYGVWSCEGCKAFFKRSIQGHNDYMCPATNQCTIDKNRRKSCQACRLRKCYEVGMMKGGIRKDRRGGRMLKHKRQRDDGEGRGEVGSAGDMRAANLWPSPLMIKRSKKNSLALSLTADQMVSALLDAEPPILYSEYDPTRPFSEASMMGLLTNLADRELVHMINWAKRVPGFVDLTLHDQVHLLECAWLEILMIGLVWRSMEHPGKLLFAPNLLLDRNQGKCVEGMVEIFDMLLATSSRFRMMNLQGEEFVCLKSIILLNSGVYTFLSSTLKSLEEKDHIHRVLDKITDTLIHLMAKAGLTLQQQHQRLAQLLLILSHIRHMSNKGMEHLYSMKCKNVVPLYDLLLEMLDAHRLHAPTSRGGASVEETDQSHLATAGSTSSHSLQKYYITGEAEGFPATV
Procedure, shortened: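 Readout was ERE-driven luciferase luminescence in VM7Luc4E2 cells, which express full-length ER-alpha endogenously. Compounds were tested at 15 concentrations for 22hr alongside 10.0nM ICI-182,780 (final concentration).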

[17] = qHTS assay to identify small molecule agonists of the androgen receptor (AR) signaling pathway in the presence of an antagonist - cell viability counter screen (AID 1259379); note: nearly all actives have a fitted effect of over 25% in size; note: potency is the fitted concentration of half-maximal effect;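 for activity change, negative = cytotoxicity: MDA-kb2 human breast cancer cells carrying an MMTV luciferase reporter; series mostly up to about 92 µM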
Procedure, shortened: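 Nilutamide-containing (3.0uM final) MDA-kb2 cultures, 3,000 cells/well, were treated with compounds across 15 concentrations. After 16 hr at 37C with no CO2, cell viability was determined by CellTiter-Fluor fluorescence in the luciferase assay wells.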

| SMILES | Potency [1] | Potency [2] | Potency [3] | Potency [4] | Potency [5] | Potency [6] | Potency [7] | Potency [8] | Potency [9] | Potency [10] | Potency [11] | Potency [12] | Potency [13] | Potency [14] | outcome [15] | Potency [16] | Potency [17] | activation [7] | activity change, negative = cytotoxicity [10] |
| --- | --- | --- | --- | --- | --- | --- | --- | --- | --- | --- | --- | --- | --- | --- | --- | --- | --- | --- | --- |
| Cc1ncc(CO)c(CO)c1O | inactive | inactive | inactive | inactive | inactive | inactive | inactive | inactive | inactive | inactive | inactive | inactive | inactive | inactive | inactive | – | – | – | – |
| COc1ccc(N)c(OC)c1 | 9.31 µM (active) | inactive and 54.5 µM (active) | inactive | inactive | inactive | inactive | inactive | inactive | inactive | inactive | inactive | inactive | inactive | – | – | inactive | – | – | – |
| COc1ccccc1[N+](=O)[O-] | inactive | inactive | inactive | – | – | inactive | inactive | inactive | inactive | inactive | inactive | inactive | inactive | inactive | inactive | – | inactive | – | – |
| c1cnc2c(c1)ccc1cccnc12 | inactive | 2.43 µM (active) | – | inactive | inactive | 5.5 µM (active) | inactive | 309 nM (active) and 306 nM (active) | – | – | inactive | inactive | inactive | – | – | – | 15.5 µM (active) and 30.6 µM (active) and 21.7 µM (active) | – | – |
| Cc1cc(C)c(O)c(C)c1 | inactive | inactive | – | inactive | inactive | inactive | inactive | – | inactive | inactive | inactive | inactive | inactive | inactive | inactive | inactive | inactive | – | – |
| Brc1ccc(Oc2ccc(Br)cc2)cc1 | inactive | inactive | inactive | inactive | – | inactive | inactive | inactive | inactive | inactive | inactive | inactive | inactive | inactive | inactive | – | – | – | – |
| CCn1cc(C(=O)O)c(=O)c2cc3c(cc21)OCO3 | inactive | inactive | inactive | inactive | inactive | inactive | 1.24 µM (active) | inactive | inactive | – | inactive | inactive | inactive | inactive | inactive | – | inactive | -1.39% [at 19 µM] (inactive) | -0.681% [at 19 µM] (inactive) |
| Cc1ccccc1C=O | inactive | inactive | – | inactive | inactive | inactive | inactive | inactive | inactive | inactive | inactive | inactive | inactive | inactive | inactive | inactive | – | – | – |
| CC1(C)[C@@H](O[C@H]2O[C@H](C(=O)O)[C@@H](O)[C@H](O)[C@H]2O[C@@H]2O[C@H](C(=O)O)[C@@H](O)[C@H](O)[C@H]2O)CC[C@]2(C)[C@H]3C(=O)C=C4[C@@H]5C[C@@](C)(C(=O)O)CC[C@]5(C)CC[C@@]4(C)[C@]3(C)CC[C@@H]12 | inactive | inactive | – | inactive | inactive | inactive | inactive | – | inactive | inactive | inactive | inactive | inactive | – | – | – | inactive | – | – |
| N[C@@H](Cc1cc(I)c(Oc2ccc(O)c(I)c2)c(I)c1)C(=O)O | inactive | inactive | – | – | inactive | inactive | inactive | – | inactive | inactive | inactive | inactive | inactive | – | – | inactive | – | – | – |
| CC(=O)OC(C)(C)C1CC=C(C)CC1 (centres undefined) | inactive | inactive | inactive | inactive | inactive | inactive | inactive | inactive | inactive | inactive | inactive | inactive | inactive | inactive | inactive | inactive | – | – | – |
